Values joined by “and” are separate entries in the source; they are usually repeats but may differ in a detail not shown here. Identical values can stand only once. Hit rate of the full screen: of about 220,000 compounds, about 16,000 (7.3%) were called active. Entries that show only a call come without a potency. Not shown: some 25% with an inconclusive outcome. The call rests on the fitted dose curve; in most records, active means well fitted inhibition curve with a large enough effect (not every such curve was filed as active); inconclusive means small, poorly fitted or top-dose-only effect, or another doubt; inactive means no such curve, though single readings can be large or run the other way. The full list was thinned out, with actives kept by preference. Some compounds were tested as several samples or in several runs, with calls that do not always agree.
Potency means the concentration at half of the fitted maximal effect.

The target in the experiment is Aldehyde dehydrogenase 1A1 (Homo sapiens) (UniProt P00352). Briefly: qHTS Assay for Inhibitors of Aldehyde Dehydrogenase 1 (ALDH1A1). The note with it: Purified ALDH1A1, NADH fluorescence, propionaldehyde substrate; series mostly up to 75.3 µM. In general terms: qHTS replaces the single test concentration by a dilution series.
Chain of Aldehyde dehydrogenase 1A1 (Homo sapiens) (P00352 whole entry, looked up): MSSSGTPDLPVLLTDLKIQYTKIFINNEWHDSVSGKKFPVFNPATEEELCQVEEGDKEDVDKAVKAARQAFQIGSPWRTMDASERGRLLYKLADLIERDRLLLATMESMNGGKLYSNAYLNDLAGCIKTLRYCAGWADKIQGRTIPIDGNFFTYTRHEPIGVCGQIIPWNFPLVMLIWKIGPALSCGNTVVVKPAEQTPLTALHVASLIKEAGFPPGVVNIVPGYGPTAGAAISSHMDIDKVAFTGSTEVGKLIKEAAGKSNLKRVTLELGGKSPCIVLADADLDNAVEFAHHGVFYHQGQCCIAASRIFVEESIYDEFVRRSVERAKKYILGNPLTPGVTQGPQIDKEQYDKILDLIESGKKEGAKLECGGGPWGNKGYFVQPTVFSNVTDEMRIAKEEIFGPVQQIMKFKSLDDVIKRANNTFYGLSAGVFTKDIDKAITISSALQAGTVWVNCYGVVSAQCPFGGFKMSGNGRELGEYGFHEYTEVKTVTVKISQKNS
On to `Cc1ccc(-n2c(C)cc(/C=C3\C(=O)NC(=O)N(C)C3=O)c2C)cc1C`, for which the Potency is 17.8 µM (active). Same read-out and setting: the entry for `CC(=O)NBr` is “inactive”.

Regarding `O=C(Nc1cccc2ccccc12)N1CCC2(CC1)OCCO2`, the Potency result was “inactive”. For `CS(=N)(=O)CC[C@H](N)P(=O)(O)O` (stereo not given in full), the activity, negative = inhibition was 4.42% [at 13.5 µM] (inactive).

Consider `COc1ccccc1-n1c(O)c(C=NC2CC2)c(=O)[nH]c1=O`, for which the Potency entry is “inactive”.

Consider `c1cncc(CNCCc2c[nH]c3ccccc23)c1`, for which the Potency entry was “inactive”. The same measure, in the same setting: the entry for `Nc1ccc(C(=O)N/N=C2/CN3CCC2CC3)cc1` is “inactive”; for `Cc1ccccc1N1C(=O)NC(=O)/C(=C\c2cc(C)n(C)c2C)C1=O` it is “inactive”; for `CCCCCCCCc1[se]c2ccccc2c1Br` it is “inactive”. Regarding `CCOP(=O)(OCC)C(NC(=O)c1ccc(OC)cc1)C(Cl)(Cl)Cl` (stereo not given), the Potency entry was “inactive”. Turning to `O=C(CCN1CCCCC1)NCC(=O)Nc1ccc(Br)cc1C(=O)c1ccccc1`, the Potency entry was “inactive”.

With `CC(=O)O[C@H]1CC[C@@]2(C)[C@@H](CC[C@H]3[C@H]2CC(=O)[C@]2(C)[C@@H]3C[C@@H](N3CC3)[C@H]2C(C)=O)C1`, the activity, negative = inhibition was 6.14% [at 13.5 µM] (inactive). `COc1ccc(CN2CCN(c3ccccc3F)CC2)c(OC)c1`: the Potency result is “inactive”. Same read-out and setting: in the case of `Cc1cccc2c3c(ccc12)C1=C(C(=O)C3=O)C(C)CO1` (stereo not given) it was 17.8 µM (active). The same measure, in the same setting: in the case of `CNC(=S)N/N=C1\C2CN3CCN(C2)CC1(c1ccccc1)C3` it was “inactive”. On the same count and under the same terms, in the case of `CCNc1nc2[nH]c(=O)c3c(c2s1)OC(N)=C(C#N)C3c1cccs1` (stereo not given) it was “inactive”. Take `CC(C)c1ccc(O)c(CN2CCN(c3ccccc3)CC2)c1`: the Potency was 2 µM (active).

Take `N#Cc1ccc(Cn2cc(C(=O)c3ccco3)c3ccccc32)cc1`: the Potency result is “inactive”. For the compound `Cc1cc(C=C2C(=O)NC(=O)NC2=O)c(C)n1-c1ccncc1`, the Potency was 14.1 µM (active). The same measure, in the same setting: in the case of `N[C@H](Cc1o[nH]c(=O)c1Cl)C(=O)O` it was “inactive”; in that of `OC(CNC1CCCCC1)c1ccccc1` (stereo not given), “inactive”.

`O=C(CN1CCCCC1)Nc1ccc(Br)cc1C(=O)c1ccccc1Cl`: the Potency entry was “inactive”. On to `COP(=O)(OC)C(NC(=O)c1ccc(C)cc1)C(Cl)(Cl)Cl` (stereo not given), for which the Potency result is “inactive”. Regarding `CCCCC/C=C\C/C=C\C/C=C\C=C\[C@H](CCCC(=O)O)OO`, the Potency result is “inactive”. On the same count and under the same terms, in the case of `Cc1noc(C)c1CSc1nc2cc(S(=O)(=O)N3CCOCC3)ccc2o1` it was 3.55 µM (active); in that of `CCC(C)C(=O)O[C@@H]1C[C@@]2(C)C(c3ccoc3)OC(=O)CC23OC2(C)O[C@@]14[C@@]1(C)C(CC(=O)OC)C5(C)CC1(O)C(O)(C5OC(=O)C1(C)OC1C)C(OC(C)=O)[C@@]34O2` (stereo not given in full), “inactive”; in that of `C=CCN1CCC2(C)c3cc(O)ccc3CC1[C@@H]2C` (stereo not given in full), “inactive”. Still for that read-out and setting: in the case of `CC1=CC(=O)C2=C(C)C[C@H](O)[C@H]3[C@H](C)C(=O)O[C@@H]3C12` (stereo not given in full) it was “inactive”. The same measure, in the same setting: in the case of `CSC1=NP(=S)(SC)N(C)c2nc3n(c21)CCC3` (stereo not given) it was “inactive”; in that of `COC1CC(OC2CC[C@@]3(C=O)C4CC[C@]5(C)C(C6=CC(=O)OC6)CC[C@@]5(O)C4CC[C@]3(O)C2)OC(C)C1O` (stereo not given in full), “inactive”.

As to `CCOc1ccc(CN(CCCl)CCCl)cc1C(=O)OC`, the Potency entry was “inactive”. Same read-out and setting: the entry for `C=CCN(CC=C)C(=O)Nc1ccc(OCC)cc1` is “inactive”; for `O=NO` it is “inactive and 11.2 µM (active)”. As to `BrC1C(Br)C(Br)C(Br)C(Br)C1Br` (stereo not given), the Potency was 20 µM (active). The same measure, in the same setting: in the case of `CN(C)C(=O)NC(O)C(Cl)(Cl)Cl` (stereo not given) it was “inactive”; in that of `Clc1ccc2nc3c(c(-c4ccccc4)c2c1)CNCC3`, “inactive”.

On to `C[C@@]12CC[C@H](O)C[C@@H]1CC[C@@H]1[C@@H]2CC[C@@]2(C)[C@@H](C3=CC(=O)OC3)[C@H](O)C[C@]12O`, for which the activity, negative = inhibition was 23.8% [at 13.5 µM] (inactive).

For the compound `Cc1ccc(-n2c(-c3ccc([N+](=O)[O-])cc3)nc3ccccc3c2=O)cc1`, the Potency is 7.51 µM (active).

On to `O=C1N=c2ccccc2=C/C1=C\c1c(O)[nH]c(=S)[nH]c1=O`, for which the Potency is 2.51 µM (active).

As to `C[C@@]1([C@@H](NP(=O)(c2ccccc2)c2ccccc2)c2ccccc2)C[C@H]1CCO`, the Potency entry is “inactive”.

Regarding `O=C(Nc1cccc(OC(=O)N2CCCCC2)c1)N1CCOCC1`, the Potency result is “inactive”. The same measure, in the same setting: the figure for `C[C@]12CC[C@@H]3C(=CCc4cc(O)ccc43)[C@@H]1CCC2=O` is 0.501 µM (active). Same read-out and setting: the entry for `NCCc1ccc(S(=O)(=O)F)cc1` is “inactive”; for `Cc1ccc(N(C)C(=O)Oc2cccc3ccc(C)nc23)cc1` it is “inactive”.

`CCCCCCN=C(CC)c1c(O)n(CCCC)c(=O)[nH]c1=O`: the Potency result is “inactive”. For the compound `CC1=C(C(=O)Nc2ccccc2)SCCO1`, the Potency entry was “inactive”. On the same count and under the same terms, the figure for `Cc1ccc(NN=C2C(=O)OC(C)(C)OC2=O)c(C)c1` is 10 µM (active); for `CCCCC/C=C\C/C=C\C/C=C\CCCCCCC(=O)NCCO` it is “inactive”.

Consider `CCOP(=O)(OCC)C(NC(=O)c1ccc(C)cc1)C(Cl)(Cl)Cl` (stereo not given), for which the Potency result is “inactive”. Regarding `CCCCC/C=C\C/C=C\C/C=C\C/C=C\CCCCCC(=O)NCCO`, the Potency result is “inactive and 14.1 µM (active)”. The same measure, in the same setting: in the case of `O=c1c2ccccc2nc(-c2ccc(Cl)cc2Cl)n1-c1ccncc1` it was “inactive”; in that of `O=C(c1cc(S(=O)(=O)N2CCOCC2)ccc1F)N1CCC2(CC1)OCCO2`, “inactive”; in that of `CC(C)(Cc1c[nH]c2ccc(Cl)cc12)NCCOc1ccccc1OCC1CC1`, “inactive”. Turning to `CNC(=O)N(C)c1nnc(C(C)(C)C)s1`, the Potency result is “inactive”. Same read-out and setting: in the case of `Fc1ccc(N2CCN(Cc3ccc4c(c3)OCO4)CC2)cc1` it was “inactive”. Still for that read-out and setting: the entry for `CCCCC#N` is “inactive”.

Consider `Cc1cccc2c(CCN)c[nH]c12`, for which the Potency result is “inactive”.

For `CC(C)CCC1(CCN)C(=O)NC(=O)NC1=O`, the activity, negative = inhibition is 0.154% [at 13.5 µM] (inactive). For `O=c1[nH]c(=O)n(-c2ccccc2)c(O)c1C=NC12CN3CN(CN(C3)C1)C2`, the Potency entry was “inactive”. Same read-out and setting: the entry for `Cc1cccc(-n2c(O)c(/C=N/N3CCOCC3)c(=O)[nH]c2=S)c1` is “inactive”; for `N#CC(C#N)=Cc1cc(O)c(O)c([N+](=O)[O-])c1` it is “inactive and 20 µM (active)”; for `c1ccc2c(c1)[I+]c1ccccc1-2` it is “inactive”.

Regarding `Cc1ncsc1CCCl`, the Potency entry is “inactive”. The same measure, in the same setting: in the case of `Cc1nc2nc(C)c(CCC(=O)N3CCC4(CC3)OCCO4)c(C)n2n1` it was “inactive”. On the same count and under the same terms, the figure for `O=C1NC(=O)N(c2ccccc2)C(=O)/C1=C/c1ccc([N+](=O)[O-])s1` is 22.4 µM (active); for `COc1ccc(C2Oc3c(I)c(OC)cc(OC)c3CC2O)cc1OC` (stereo not given) it is “inactive”; for `OC1/C(=C/c2ccc(C(F)(F)F)cc2)N2CCC1CC2` (stereo not given) it is “inactive”. Take `CN[C@@H]1C[C@H]2O[C@@](C)([C@@H]1OC)n1c3ccccc3c3c4c(c5c6ccccc6n2c5c31)C(=O)NC4`: the activity, negative = inhibition is -5.83% [at 13.5 µM] (inactive).

In the case of `CC(C)(O)/C=C\C(=O)[C@](C)(O)[C@H]1[C@H](O)C[C@]2(C)[C@@H]3CC=C4[C@@H](C=C(O)C(=O)C4(C)C)[C@]3(C)C(=O)C[C@@]12C`, the activity, negative = inhibition was 8.67% [at 13.5 µM] (inactive). On to `COc1ccccc1-c1[se]c2ccccc2c1I`, for which the Potency entry was “inactive”. Same read-out and setting: the entry for `CN1C2CC3CC1C(O3)C2O` (stereo not given) is “inactive”; for `CN1[C@@H]2CC[C@H]1CC(OC(=O)c1cc(Cl)cc(Cl)c1)C2` (stereo not given in full) it is “inactive”.

In the case of `NC(=O)Nc1cccc(C(F)(F)F)c1`, the Potency entry is “inactive”. Same read-out and setting: the entry for `COc1cc(-n2c(=S)[nH]c3ccc(C)cc3c2=O)c(Cl)cc1Cl` is “inactive”; for `C[N+]1(C)CCOC(O)(c2ccc(-c3ccc(C4(O)C[N+](C)(C)CCO4)cc3)cc2)C1` (stereo not given) it is “inactive and 14.1 µM (active)”. On the same count and under the same terms, the entry for `CN1C2C=C(N(C(=O)c3ccc(Cl)cc3)c3ccccc3)CC1CC2` (stereo not given) is “inactive”.

In the case of `c1csc(CN2CC3(CCNCC3)C2)n1`, the Potency result is “inactive”. Regarding `COc1ccc2c3c1OC1CC(O)C=C[C@@]31CCN(C)C2` (stereo not given in full), the Potency entry is “inactive”. As for `CCc1nnc(NS(=O)(=O)c2ccc(N=Cc3c(O)n(-c4ccccc4)c(=O)[nH]c3=O)cc2)s1`, the Potency result was “inactive”. Same read-out and setting: the entry for `COc1ccc(-c2nn(CCC#N)cc2C(=O)O)cc1` is “inactive”; for `c1ccc(Cc2nn3c(Cn4cnc5ccccc54)nnc3s2)cc1` it is 2.24 µM (active); for `CCN1CCN(c2ccc([N+](=O)[O-])cc2C#N)CC1` it is “inactive”.

With `O=C(O)CCn1cc(C=C2C(=O)NC(=S)NC2=O)c(-c2cccc(Br)c2)n1`, the Potency was 10 µM (active).

Turning to `COP(=O)(NS(=O)(=O)c1ccccc1)OC`, the Potency entry was “inactive”.

For the compound `Cc1ccc2c(c1)=C/C(=C\c1c(O)[nH]c(=O)[nH]c1=O)C(=O)N=2`, the Potency is 1.58 µM (active). The same measure, in the same setting: in the case of `CC(Cc1cccs1)NCc1ccc(Cl)cc1` (stereo not given) it was “inactive”; in that of `CCN1CCN(C(=O)Cc2coc3cc(C)cc(C)c23)CC1`, “inactive”; in that of `O=c1[nH]c(=O)n(Cc2ccccc2)c(O)c1/C=N/Nc1c(F)c(F)c(F)c(F)c1F`, “inactive”. Same read-out and setting: the figure for `CC(C)(C)CC(=O)Nc1nnc(SCC(=O)NCc2cccs2)s1` is 17.8 µM (active).

On to `O=C(COC(=O)Cc1ccccc1)Nc1ccc(F)cc1`, for which the Potency entry is “inactive”. `CCCCN1C2CCC1CC(OC(c1ccc(F)cc1)c1ccc(F)cc1)C2` (stereo not given): the Potency result is “inactive”.

Consider `COc1ccc(C(=O)CC2C(=O)N(C)C(=O)N(C)C2=O)cc1`, for which the Potency was 17.8 µM (active). Regarding `c1ccc(CCCCN2CCC(c3ccccc3)CC2)cc1`, the Potency entry is “inactive”. Still for that read-out and setting: in the case of `O=c1c2ccccc2nc(-c2ccccc2)n1-c1ccccn1` it was “inactive”; in that of `CCC1(c2ccccc2)C(=O)NC(=O)N(C)C1=O` (stereo not given), “inactive”.

Consider `CC(C)N(CC#CCC1(O)c2ccccc2-c2ccccc21)C(C)C`, for which the Potency entry is “inactive”.

Regarding `CCN(CC)CCn1ncc2c(N)ncnc21`, the activity, negative = inhibition was 1.51% [at 13.5 µM] (inactive). `OC(Cn1c2ccccc2c2ccccc21)C[n+]1ccccc1` (stereo not given): the Potency entry is “inactive”. Consider `N#CCCCl`, for which the Potency result is “inactive”. Same read-out and setting: the entry for `CN(C)P(=S)(Nc1ccccc1)C(Cl)(Cl)Cl` (stereo not given) is “inactive”. In the case of `COc1ccccc1N=Nc1c(O)[nH]c(=S)[nH]c1=O`, the Potency entry was “inactive”. The same measure, in the same setting: the entry for `N[C@H](C(=O)O)c1cc(=O)[nH]o1` is “inactive”. The same measure, in the same setting: in the case of `CCN(CC)C(=O)c1ccc(NC(=O)c2cc(-n3cnnc3)ccc2Cl)cc1` it was 25.1 µM (active). Still for that read-out and setting: in the case of `COc1ccc(CCn2c(O)c(C=NCCCn3ccnc3)c(=O)[nH]c2=O)cc1OC` it was “inactive”; in that of `C[C@@]12CC[C@H]3[C@@H](CC[C@]4(O)C[C@H](O)CC[C@@]34C=O)[C@]1(O)CC[C@@H]2C1=CC(=O)OC1`, “inactive”.

The values are drawn from PubChem BioAssay AID1030 (National Center for Advancing Translational Sciences (NCATS), 2008).
